PubChem BioAssay
The source made the active and inactive calls.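 Rule for the calls, unless noted: active = fluorescence slope after compound addition differing from the mean of all screened samples at 99.7% confidence, in either direction; inactive = the rest.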

Legend:
[1] = inhibitors of TNFa-induced NFkB p65 translocation, primary screen, imaging, HUVEC, MLSMR starter and 10KST1 sets (AID 438;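 active = inhibition above 20% together with a positive visual image hit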;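 note: compound added about 3h40 before a 20 min TNFalpha stimulation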;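 for inhibition: signal is the nuclear over cytoplasmic p65 intensity ratio per well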); conditions: HUVEC TNFa-induced p65 nuclear translocation; cell count: measured here: nuclei count (cytotoxicity indicator), at 2.08 µM; inhibition: at 2 µM, stronger effect = higher value, 0% TNFa-plus-vehicle, 100% no-TNFa wells
[2] = inhibitors of mutant huntingtin aggregation, primary screen, imaging, exon1htt(103Q)mCFP cells, high-content imaging (AID 483;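 active = visual image review flags a hit and inhibition of aggregation exceeds 20%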;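 note: compound exposure lasted 3 days before fixation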;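 for nuclei count: percent of the per-plate median nuclei count of sample wells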); conditions: exon1htt(103Q)mCFP cell line, aggregate imaging, at 2 µM; inhibition of aggregation: stronger effect = higher value; nuclei count: measured here: cell count, toxicity
[3] = inhibitors of E-selectin induction by TNFa, primary screen, imaging, HUVEC, immunofluorescence, MLSMR starter and 10KST1 sets (AID 487;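 active = visually confirmed hit in the image check and inhibition above 20%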;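 for inhibition: signal is fraction of cell area covered by stained E-selectin grains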;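 for nuclei count: 100% = median nuclei count of all wells on the same plate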); conditions: HUVEC TNFalpha-induced E-selectin immunofluorescence imaging, at 2 µM; inhibition: stronger effect = higher value; nuclei count: measured here: cell number, toxicity
[4] = target: Voltage-gated potassium channel subunit beta-2 (Rattus norvegicus) (UniProt P62483); test: KvBeta enzyme negative modulators, primary screen, biochemical, NADPH fluorescence (AID 622;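 active = fluorescence slope higher than the sample average by over 3 SD, cut at about -0.22 in these data, passing the limit was not always enough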;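 note: slope of raw intensity against log time taken from 70 to 1610 s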); conditions: recombinant KvBeta, 4-cyanobenzaldehyde reduction, at 10 µM, stronger effect = higher value
[5] = target: Voltage-gated potassium channel subunit beta-2 (Rattus norvegicus) (UniProt P62483); test: KvBeta positive modulators, primary screen, biochemical, NADPH fluorescence (AID 623;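 active = NADPH fluorescence slope more negative than the mean of all samples by about 3 SD, 99.7% confidence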;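 note: fluorescence intensity change per second fitted from 20 to 320 s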); conditions: Recombinant KvBeta, NADPH fluorescence decrease slope, 10 min; at 10 µM; stronger effect = lower value
[6] = target: Alpha-2C adrenergic receptor (Homo sapiens) (UniProt P18825); test: modulators of alpha2C/GIRK thallium flux, primary screen, cell-based, HEK293 alpha2C/GIRK1/2 (AID 624); conditions: thallium flux BTC fluorescence, at 10 µM, actives lie on both sides;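 note: slope of fluorescence ratio to pre-addition baseline per second over 15 to 24 s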
[7] = inhibitors of Sendai virus-induced IRF3 signaling, primary screen, TLR/RLR signaling modifier project, cell-based, Sendai virus stimulus, luciferase, 10K MLSCN set (AID 602276;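 active = inhibition at or above 50% at 10 µM; inactive = inhibition below 50%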;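 note: firefly luciferase from ISG56 promoter only with Renilla not read in this screen; 0% = Sendai virus plus DMSO and 100% = medium plus DMSO without virus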); conditions: HEK293 RL24 IRF3 luciferase reporter, at 10 µM, stronger effect = higher value
[8] = inhibitors of poly I:C-induced TLR3 signaling, primary screen, cell-based, poly I:C stimulus, luciferase, 10K MLSCN set (AID 602277;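 active = inhibition of the reporter signal at or above 50%; inactive = inhibition below 50%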); conditions: HEK293-TLR3 RL24 IRF3 luciferase reporter, at 10 µM, stronger effect = higher value

Chain of Alpha-2C adrenergic receptor (Homo sapiens) (P18825 whole entry, looked up): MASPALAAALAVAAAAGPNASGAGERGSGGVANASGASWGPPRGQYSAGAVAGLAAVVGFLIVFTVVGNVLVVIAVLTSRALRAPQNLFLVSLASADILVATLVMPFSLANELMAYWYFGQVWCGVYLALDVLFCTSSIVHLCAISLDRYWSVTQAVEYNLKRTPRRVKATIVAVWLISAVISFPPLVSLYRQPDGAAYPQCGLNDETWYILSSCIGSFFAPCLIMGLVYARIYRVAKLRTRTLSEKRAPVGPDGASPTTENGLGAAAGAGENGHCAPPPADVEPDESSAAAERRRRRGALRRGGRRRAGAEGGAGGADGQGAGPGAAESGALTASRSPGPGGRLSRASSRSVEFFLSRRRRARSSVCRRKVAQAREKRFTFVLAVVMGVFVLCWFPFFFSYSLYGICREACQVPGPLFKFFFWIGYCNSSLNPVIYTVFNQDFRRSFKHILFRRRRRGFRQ
Chain of Voltage-gated potassium channel subunit beta-2 (Rattus norvegicus) (P62483 whole entry, looked up): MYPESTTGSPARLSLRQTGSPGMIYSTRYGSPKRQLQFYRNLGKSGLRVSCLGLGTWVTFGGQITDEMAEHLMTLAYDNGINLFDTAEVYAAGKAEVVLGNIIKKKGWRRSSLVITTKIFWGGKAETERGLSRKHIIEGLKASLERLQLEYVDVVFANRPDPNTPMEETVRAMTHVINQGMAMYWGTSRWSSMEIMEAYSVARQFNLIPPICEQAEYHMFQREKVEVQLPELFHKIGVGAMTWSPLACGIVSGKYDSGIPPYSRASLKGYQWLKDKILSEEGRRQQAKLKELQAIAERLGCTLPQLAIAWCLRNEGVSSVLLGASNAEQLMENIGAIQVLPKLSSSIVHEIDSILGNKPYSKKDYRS

Compound	cell count [1]	inhibition [1]	inhibition of aggregation [2]	nuclei count [2] [%]	inhibition [3]	nuclei count [3] [%]	fluorescence slope [4]	NADPH fluorescence slope [5]	slope [6]	inhibition [7]	inhibition [8]
CC(C)(C)NC(=O)CC(CC(=O)O)c1ccccc1 (stereo not drawn)	584	2.9% (inactive)	-4.2% (inactive)	85.7	-30.6% (inactive)	109	-0.539 (inactive)	-3.4e-05 (inactive)	0.008 (inactive)	12.7% (inactive)	37.3% (inactive)
CCC(C(=O)NC1CCCC1)N(Cc1ccco1)C(=O)Cn1nnc(-c2ccc(C)cc2)n1 (stereo not drawn)	478	1.7% (inactive)	10.6% (inactive)	114	-150% (inactive)	112	-0.617 (inactive)	-1.6e-05 (inactive)	0.0026 (inactive)	10.8% (inactive)	-7.83% (inactive)
Cc1ccc2occ(CN3CCN(c4ccccc4)CC3)c(=O)c2c1	258	-0.8% (inactive)	14.3% (inactive)	81.9	-17% (inactive)	93.3	-0.454 (inactive)	-1.6e-05 (inactive)	0.00585 (inactive)	15.8% (inactive)	18.1% (inactive)
CCC(=O)N/C(N)=N/c1nc(C)c2cc(OC)ccc2n1	730	10.7% (inactive)	-24.4% (inactive)	95.9	9.1% (inactive)	92.1	-0.378 (inactive)	-1.1e-05 (inactive)	0.00511 (inactive)	-62.4% (inactive)	-122% (inactive)
Cc1cc(=O)oc2cc(OCC(=O)OCC(=O)N3CCc4ccccc43)ccc12	358	4.7% (inactive)	-5% (inactive)	88.9	-44.9% (inactive)	103	-0.331 (inactive)	-5.7e-05 (inactive)	0.00553 (inactive)	11% (inactive)	16.2% (inactive)
C(/CCc1ccccc1)=N\n1cnnc1	312	18.4% (inactive)	-7% (inactive)	109	17.1% (inactive)	105	-0.628 (inactive)	-5.3e-05 (inactive)	0.00355 (inactive)	5.76% (inactive)	0.464% (inactive)
O=C(C1CCC(CNS(=O)(=O)c2cccc3cccnc23)CC1)N1CCCC1 (stereo not drawn)	711	5.5% (inactive)	-15.3% (inactive)	67.8	-43.8% (inactive)	112	-0.549 (inactive)	-1.6e-05 (inactive)	0.00608 (inactive)	-0.546% (inactive)	14.6% (inactive)
Cc1nn(-c2nc3ccccc3s2)c(C)c1Oc1ccccc1O	591	-9.8% (inactive)	-19.1% (inactive)	107	-154% (inactive)	161	-0.437 (inactive)	-2.9e-06 (inactive)	0.00527 (inactive)	2.14% (inactive)	-97.7% (inactive)
Cc1ccc2c(c1)c1c3n2CC(=C2C(=O)OC(C)(C)OC2=O)NC3CCC1 (stereo not drawn)	613	-10.5% (inactive)	-5.4% (inactive)	10.9	-142% (inactive)	139	-0.589 (inactive)	-1.7e-05 (inactive)	0.00226 (inactive)	16.6% (inactive)	1.44% (inactive)
Cc1cc2ccccc2n1CCNC(=O)c1ccc(S(=O)(=O)N2CCOCC2)cc1	194	0.8% (inactive)	14.3% (inactive)	93.1	-41.3% (inactive)	101	-0.603 (inactive)	-1.9e-05 (inactive)	0.00522 (inactive)	13.5% (inactive)	30% (inactive)
Cc1occc1C(=O)N1CCN(c2ncccn2)CC1	347	-12.5% (inactive)	5% (inactive)	102	-117% (inactive)	101	-0.356 (inactive)	6.9e-06 (inactive)	0.00583 (inactive)	-8.62% (inactive)	4.37% (inactive)
Cc1cc(OCC(O)CN2CCN(CCO)CC2)ccc1C(C)C (stereo not drawn)	428	-0.5% (inactive)	16.4% (inactive)	94.9	24% (inactive)	93.2	-0.439 (inactive)	-3.1e-05 (inactive)	0.00431 (inactive)	9.34% (inactive)	29.3% (inactive)
COc1cccc(CN=CC2=C(O)CC(C)(C)CC2=O)c1OC	326	-18.3% (inactive)	-1.8% (inactive)	99.6	-1.5% (inactive)	111	-0.468 (inactive)	9.7e-05 (inactive)	0.00629 (inactive)	1.64% (inactive)	3.58% (inactive)
